Measurements taken from the supplement of paper PMC13380429.

Tested on: Vero E6 infected with SARS-CoV-2
Test: inhibition of SARS-CoV-2 cytopathic effect; higher = more antiviral protection, active = above 15
Conditions: 48 h

Measured: inhibition of SARS-CoV-2 cytopathic effect

COC(=O)[C@H](Cc1ccccc1)NC(=O)[C@@H](N)CC(=O)O [aspartame]
inactive: 1 nM -0.23% | 8.33 nM -0.6% | 100 nM 0.53% | 833.33 nM -1.78% | 10000 nM 0.85%

CCCCCCOC(=O)CCC(=O)CN [hexaminolevulinate]
inactive: 1 nM -0.29% | 8.33 nM 0.97% | 100 nM 1.79% | 833.33 nM 1.44% | 10000 nM 5.39%

C[C@H]1[C@H](C)CC[C@]2(C(=O)O)CC[C@]3(C)C(=CC[C@@H]4[C@@]5(C)C[C@@H](O)[C@H](O)C(C)(C)[C@@H]5CC[C@]43C)[C@H]12 [corosolic-acid]
inactive: 1 nM -3.62% | 8.33 nM -0.43% | 100 nM -0.51% | 833.33 nM -4.03% | 10000 nM -1.21%

CCOc1ccc(NC(=S)N2CCC(C(O)(c3ccccc3)c3ccccc3)CC2)cc1
inactive: 1 nM -2.59% | 8.33 nM -1.73% | 100 nM -2.48% | 833.33 nM -3.52% | 10000 nM -4.05%

O=c1[nH]cnc2nc[nH]c12 [hypoxanthine]
inactive: 1 nM 4.22% | 8.33 nM 2.78% | 100 nM 1.76% | 833.33 nM 0.21% | 10000 nM 2.46%

N[C@@]1(C(=O)O)CC[C@H]2[C@H](C(=O)O)[C@H]21 [eglumetad]
inactive: 1 nM 0.4% | 8.33 nM -0.24% | 100 nM -0.34% | 833.33 nM -0.18% | 10000 nM 2.06%

c1ccc(-c2n[nH]c3c2oc2ccccc23)cc1
inactive: 1 nM -0.45% | 8.33 nM -5.74% | 100 nM 1% | 833.33 nM 2.4% | 10000 nM -0.82%

CO[C@H]1C[C@@H]2CC[C@@H](C)[C@@](O)(O2)C(=O)C(=O)N2CCCC[C@H]2C(=O)O[C@H]([C@H](C)C[C@@H]2CC[C@H](n3cnnn3)[C@H](OC)C2)CC(=O)[C@H](C)/C=C(\C)[C@@H](O)[C@@H](OC)C(=O)[C@H](C)C[C@H](C)/C=C/C=C/C=C/1C [zotarolimus]
inactive: 1 nM -1.51% | 8.33 nM -2.41% | 100 nM -1.68% | 833.33 nM -2.21% | 10000 nM 1.71%

N#CC(c1ccnc(OCc2ccc(CN3CCOCC3)cc2)n1)c1nc2ccccc2s1 (stereo not given)
inactive: 1 nM -1.68% | 8.33 nM 0.15% | 100 nM 1.92% | 833.33 nM 2.82% | 10000 nM 6.87%

N[C@H]1C(O)O[C@H](CO)[C@@H](O)[C@@H]1O (mixture of isomers) [glucosamine]
inactive: 1 nM 3.44% | 8.33 nM 0.07% | 100 nM 2.73% | 833.33 nM 0.81% | 10000 nM 1.42%

COc1cc2c(NC3CCN(C)CC3)nc(N3CCCN(C)CC3)nc2cc1OCCOCCN(C)C
inactive: 1 nM -0.25% | 8.33 nM 0.8% | 100 nM -0.4% | 833.33 nM 2.99% | 10000 nM -3.09%
